Six1-Eya2 blk – inhibitors of human Six1/Eya2 interaction; AlphaScreen GST-Six1/His-Eya2 binding, biochemical; active compounds read low; 360,000 compounds, 0.56% hits; activity change, % (test concentration not listed); in the data active = activity change below about -65%; inconclusive = mostly about -30% to -63%
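GST-Six1 + His-Eya2 (5X stock: 250/500 nM); Tris pH 8.0, 300 mM NaCl, 0.05% BSA, 0.02% Tween 20; GSH donor/Ni acceptor beads; 1 h 37 °C dark; AlphaScreen readout.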
JMJD2A Tudor – inhibitors of human JMJD2A Tudor domain; O75164; AlphaScreen JMJD2A-Tudor / H3K4me3 peptide binding; Potency, µM (titrated, usually from 114 µM), hits mostly inhibitors; 390,000 compounds, 4.4% hits; also: nearly all actives have a fitted effect of over 50% in size
BAZ2B block – blocks human BAZ2B. Q9UIF8. 360,000 compounds, 4.4% hits. Potency, µM (titrated, usually from 114 µM), usual class: inhibitors. AlphaScreen BAZ2B-H3K14Ac peptide displacement; also: nearly all actives have a fitted effect of over 60% in size
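AlphaScreen displacement: compounds (up to 110uM) incubated 30 min at room temperature with a preformed 50 nM BAZ2B/50 nM biotinylated H3K14Ac peptide complex in PBS pH 7.4 with Tween-20. Donor and acceptor beads at 10 ug/mL final added, 20 min light-protected before reading.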
G9a block – G9a (human) methyltransferase inhibition; Q96KQ7; G9a H3K9 monomethylation, AlphaScreen, 2 h; Potency, µM (titrated, usually from 102 µM), hits mostly inhibitors; 350,000 compounds, 8.8% hits; AID 504332; also: nearly all actives have a fitted effect of over 75% in size
Target sequence (Q96KQ7 913-1193 limits assumed): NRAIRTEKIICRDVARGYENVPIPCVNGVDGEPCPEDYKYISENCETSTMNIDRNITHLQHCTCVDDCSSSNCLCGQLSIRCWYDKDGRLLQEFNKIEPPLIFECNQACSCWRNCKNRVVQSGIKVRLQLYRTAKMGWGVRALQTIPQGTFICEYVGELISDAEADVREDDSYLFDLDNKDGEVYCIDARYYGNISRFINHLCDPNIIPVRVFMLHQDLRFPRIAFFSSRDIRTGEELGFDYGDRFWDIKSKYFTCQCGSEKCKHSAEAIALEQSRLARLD
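Methyltransferase reactions run at room temperature for 2 h (20 nM enzyme, 500 nM biotin-H3K9 peptide, 20 uM SAM) after a 15 min compound preincubation; product detected by AlphaScreen beads and anti-H3K9me1 antibody.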
CtBP-E1A inh – inhibitors of CtBP/E1A interaction; AlphaScreen GST-E1A/His-CtBP binding, 1536-well; active compounds read low; activity change, % (test concentration not listed); 340,000 compounds, 0.49% hits; in the data active = activity change below about -65%; inconclusive = mostly about -30% to -63%
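In 5 uL wells, 23 nL compound meets equimolar GST-E1A and His-CtBP (5X stock 125 nM each) for 2 h, 37 °C. Beads (5X, 50 ug/mL) then 1 h, 37 °C, dark.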
HP1b binding inh – inhibitors of HP1-beta chromodomain binding to methylated histone tails. AID 540317. 390,000 compounds, 0.56% hits. Potency, µM (top dose mostly 114 µM), usual class: inhibitors. AlphaScreen HP1-beta / biotin-H3K9me3 peptide binding; also: nearly all actives have a fitted effect of over 70% in size
Target sequence (P83916 whole entry, looked up): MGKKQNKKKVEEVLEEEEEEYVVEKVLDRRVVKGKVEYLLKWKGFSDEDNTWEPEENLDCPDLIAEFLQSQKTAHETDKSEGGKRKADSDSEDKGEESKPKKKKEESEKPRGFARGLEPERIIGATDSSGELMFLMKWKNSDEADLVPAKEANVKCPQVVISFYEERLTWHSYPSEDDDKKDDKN
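Compound inhibition of the preformed complex between 50 nM HP1-beta and 50 nM biotinylated H3K9me3 peptide was read by AlphaScreen. Buffer was PBS pH 7.4 with 0.01% Tween-20. Incubations ran 30 min at room temperature, with 10 ug/mL donor/acceptor beads.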
Large screens that a line does not name were inactive; ! = a repeat was not active. Rows were chosen to be rich in hits. Some 10% of all compounds tested hit in one or more screens of this group. Unless noted, calls follow the shape of the dose curve; as a rule, active = well fitted inhibition curve with a large enough effect; inconclusive = small, poorly fitted or top-dose-only effect; inactive = no such curve, though single readings can be large or run the other way.

O=c1oc2ccccc2cc1-c1cn2cc(Cc3ccccc3F)sc2n1	none (no result: Six1-Eya2 blk, CtBP-E1A inh)
Cc1ccc(C)c(NC(=O)Cc2coc3cc(C)cc(C)c23)c1	none (no result: Six1-Eya2 blk, CtBP-E1A inh)
Cc1ccc(C)c(N2CCN(C(=O)c3ccc4c(Cl)c5c(nc4c3)CCCC5)CC2)c1	BAZ2B block inconclusive, G9a block inconclusive (no result: Six1-Eya2 blk, CtBP-E1A inh)
COc1ccc(NC(=O)C(CC(=O)O)C(C)c2ccccc2)cc1 (stereo not drawn)	JMJD2A Tudor 14µM
CC(=O)Nc1ccc(Sc2ccccc2C(=O)Nc2ccc(F)cc2)cn1	JMJD2A Tudor inconclusive, G9a block inconclusive, HP1b binding inh inconclusive (no result: CtBP-E1A inh)
COc1ccc(NC(=O)c2ccccc2Sc2ccc(NC(C)=O)nc2)cc1	BAZ2B block inconclusive, G9a block 20µM
COc1ccc(/C=N/n2c(COc3ccccc3)n[nH]c2=S)cc1OC	JMJD2A Tudor 14.1µM, G9a block 1.26µM, HP1b binding inh inconclusive
CCCCCOc1ccc(C(=O)CCC(=O)N2CCCC2)cc1	none
COc1ccccc1N1CCN(C(=O)CCn2nc(C)c(S(=O)(=O)N3CCCC3)c2C)CC1	none (no result: Six1-Eya2 blk, CtBP-E1A inh)
CC12CCC(=O)N1C(C(=O)Nc1nc3ccc(Cl)cc3s1)CS2 (stereo not drawn)	JMJD2A Tudor inconclusive, G9a block 45µM
CN1C2=CC=CC=CC2=[N+](C)C12C=CC(=[N+]([O-])[O-])C=C2[N+](=O)[O-] (stereo not drawn)	BAZ2B block 35µM, G9a block 32µM, HP1b binding inh inconclusive
COC(=O)CSC1=C(C#N)C(c2ccccc2F)CC(=O)N1 (stereo not drawn)	G9a block inconclusive
COc1ccc(/C=N/n2c(C)nnc2C)c(OC)c1OC	none
COc1cccc(N2CCN(S(=O)(=O)c3ccc(-c4cc(C(F)(F)F)on4)s3)CC2)c1	none (no result: Six1-Eya2 blk, CtBP-E1A inh)
COc1cc2[nH]c(=O)n(CCCCCC(=O)N3CCN(c4ccc(Cl)cc4)CC3)c(=O)c2cc1OC	none (no result: Six1-Eya2 blk, CtBP-E1A inh)
CC[n+]1c(S(=O)(=O)[O-])ccc2ccc(C)cc21	none
CCOC(=O)c1nn(-c2ccc(C)c(C)c2)c(=O)c2c(N)scc12	JMJD2A Tudor 22µM, BAZ2B block 56µM, G9a block 2µM
COc1ccc(OC)c(C2Nc3c(C)cc(C)cc3-c3cc(C)nn32)c1 (stereo not drawn)	JMJD2A Tudor inconclusive, BAZ2B block inconclusive (no result: Six1-Eya2 blk, CtBP-E1A inh)
COCCn1c(SCC(=O)c2ccc3c(c2)OCCO3)nnc1C(C)C	JMJD2A Tudor 79µM, G9a block 18µM
CC(=O)NC(c1ccco1)c1ccc2cccnc2c1O (stereo not drawn)	Six1-Eya2 blk -93, JMJD2A Tudor 56µM, BAZ2B block 20µM, CtBP-E1A inh -97
CC(C)(C)NC(=O)C(c1ccncc1)N(Cc1ccc(F)cc1)C(=O)c1ccc(-c2ccccc2)[nH]1 (stereo not drawn)	JMJD2A Tudor inconclusive, BAZ2B block inconclusive, G9a block 28µM
Oc1ccc(C2CNCCc3c2cc(O)c(O)c3Cl)cc1 (stereo not drawn)	JMJD2A Tudor 35µM!, G9a block 5.3µM!
COc1ccc(Br)cc1C1CC(=O)N2CN(C)CSC2=C1C#N (stereo not drawn)	JMJD2A Tudor inconclusive, G9a block 1.41µM, HP1b binding inh inconclusive
COC(=O)c1ccc(-n2c(CCC(=O)O)ccc2-c2ccc(C)cc2)cc1	JMJD2A Tudor inconclusive, BAZ2B block 44.7µM, G9a block 14.1µM!
CCOC(=O)c1sc(NC(=O)c2nc3ncccn3n2)c(C(=O)OC(C)C)c1C	none (no result: Six1-Eya2 blk, CtBP-E1A inh)
O=C1c2ccccc2C(=O)c2c1cccc2N1CCCC1	Six1-Eya2 blk -86.9, JMJD2A Tudor 5.01µM, BAZ2B block 5.01µM, G9a block 3.98µM, CtBP-E1A inh -89.2, HP1b binding inh inconclusive
N#C/C(=C/c1ccc(OCc2ccc(C(=O)O)cc2)c(Br)c1)c1cccc(F)c1	JMJD2A Tudor 56µM, BAZ2B block inconclusive
NS(=O)(=O)c1ccc(NC(=O)N2c3ccccc3Sc3ccccc32)cc1	BAZ2B block 50.1µM (no result: G9a block)
CCOC(=O)C(=NC(C)(C)C)NNc1cc(Cl)ccc1Cl	JMJD2A Tudor inconclusive, BAZ2B block inconclusive, G9a block 18µM
Cc1nc(C(=O)N2CCc3c([nH]c4ccccc34)C2c2ccccn2)cs1 (stereo not drawn)	none
COc1ccc(N2CCN(C(c3cc(OC)ccc3OC)c3nnnn3Cc3ccco3)CC2)cc1 (stereo not drawn)	Six1-Eya2 blk inconclusive, JMJD2A Tudor 50µM, BAZ2B block 45µM, G9a block 16µM, HP1b binding inh 16µM
COc1ccc(CCNC(=O)CCc2c(C)nc3cc(-c4ccccc4OC)nn3c2C)c(OC)c1	none (no result: Six1-Eya2 blk, CtBP-E1A inh)
CSc1ccc(CN2CCN(S(=O)(=O)Cc3ccccc3)CC2)cc1	JMJD2A Tudor 5µM, G9a block 89µM, HP1b binding inh inconclusive
CCOCCCn1c(SCC(=O)Nc2oc(C)c3c(C)n[nH]c(=O)c23)nnc1-c1ccncc1	G9a block 35.5µM
Cc1noc(NS(=O)(=O)c2ccc(NC(=O)c3ccc(Cl)c(S(=O)(=O)N(C)c4ccccc4)c3)cc2)c1C	JMJD2A Tudor inconclusive, BAZ2B block 45µM, G9a block 50µM
O=C(CN1C(=O)C2CC=C(Cl)CC2C1=O)Nc1ccc(C(=O)O)cc1 (stereo not drawn)	G9a block 13µM
Cc1cccc(NC(=S)N(CCCN2CCCC2)Cc2cccn2Cc2ccc(Cl)cc2)c1	JMJD2A Tudor inconclusive, BAZ2B block inconclusive, G9a block 45µM
C[N+](C)(C)c1ccc(/C=N/Nc2nc(Cl)c(C#N)c(Cl)c2Cl)cc1	JMJD2A Tudor 32µM, BAZ2B block 50µM, G9a block inconclusive
Cc1cc(NC(=O)CN2CCCC(C)C2)no1 (stereo not drawn)	JMJD2A Tudor 2.82µM, HP1b binding inh 50.1µM (no result: G9a block)
CCCn1c(Cc2ccccc2)n[nH]c1=S	JMJD2A Tudor 7.1µM, G9a block inconclusive
O=C(CC1C(=O)NCCN1Cc1ccc(F)cc1Cl)NC1CCCCCCC1 (stereo not drawn)	G9a block 44.7µM
C=CCn1c(SCC(=O)NC2CCCC2)nnc1-c1cccnc1	none (no result: G9a block)
Cc1cc(C)c(OCCOCCN2CCN(C)CC2)c(Cl)c1	JMJD2A Tudor 1.6µM, BAZ2B block 32µM, G9a block 3.5µM, HP1b binding inh inconclusive
Nc1nn(-c2ccccc2)c(N)c1N=Nc1ccccc1	JMJD2A Tudor inconclusive, BAZ2B block 40µM, G9a block inconclusive, HP1b binding inh inconclusive
Cn1c(C(=O)Nc2ccc3c(c2)OCO3)cc2sccc21	JMJD2A Tudor inconclusive, G9a block 32µM
COc1cc(CNc2ccc3[nH]c(=O)[nH]c3c2)ccc1OCc1ccc(Cl)cc1	none (no result: G9a block)
FC(F)(F)c1ccccc1-n1c(-c2cnccn2)n[nH]c1=S	G9a block inconclusive
CN(C)CCCN(C(=O)COc1ccccc1)c1nc2cc3c(cc2s1)OCO3	G9a block 50µM

Bioassay records from PubChem BioAssay.
